Compound activity from PubChem.
The sample as a whole holds a higher share of hits than the screen did.
Pf Dd2 inh: qHTS Primary assay for Inhibitors of Plasmodium falciparum Dd2 growth in vitro; Potency, µM (titrated, usually from 28.9 µM), for the others: at the top dose activity, negative = inhibition, usual class: inhibitors; P. falciparum Dd2 growth, SYBR Green, 72 h; 120,000 tested, 4.3% active; active = well fitted inhibition curve with a large enough effect;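 also: plate controls were DMSO vehicle for no effect and reference drug for full effect; nearly all actives have a fitted effect of over 65% in size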
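Infected erythrocytes (Dd2, 0.3% parasitemia, 2.5% hematocrit final) are added to compound in RPMI-1640/Albumax II medium, grown 72 h at 37C in low oxygen, then lysed with saponin/Triton-X containing SYBR Green and read by fluorescence.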
Starred values were filed as active, the others as inactive; [ ] = another dose, or the depositor's remark. Potency is read from the fitted curve at half-maximal effect.

Screening Cc1ccc(NC(=O)CSc2nc3ccc(NC(=O)c4ccco4)cc3s2)c(C)c1 returned Pf Dd2 inh -8.5%.
COc1ccc(-c2noc([C@@H]3CCCN3C(=O)c3ccc(C(C)(C)C)cc3)n2)cc1OC was read as Pf Dd2 inh inactive.
Screening CCN1c2cc(C(=O)NC3CCCC3)ccc2C(=O)N2CCCCC21 (stereo not drawn) returned Pf Dd2 inh -10.3%.
`COc1ccc(CC(=O)N2CNC(=O)C23CCN(C(=O)CN)CC3)cc1` gave Pf Dd2 inh 11.5%.
`Cc1ccc(N2C(=O)N(CC(=O)C(C)(C)C)c3ccccc3S2(=O)=O)cc1C` gave Pf Dd2 inh -11.3%.
Screening O=C1CC(c2ccccc2)N(C(=O)CNC(=O)c2ccc(Cn3cncn3)o2)CCCCCN1 (stereo not drawn) returned Pf Dd2 inh -3.9%.
Screening O=C1Nc2ccccc2CC12CCN([S+](=O)([O-])c1ccccc1)C2 (stereo not drawn) returned Pf Dd2 inh 3.6%.
For Cc1ccc(OCC(O)Cn2c(=N)n(CCN3CCCCC3)c3ccccc32)cc1 (stereo not drawn) the results were Pf Dd2 inh 2.82µM*.
For COc1ccc(NC(=O)c2ccc3c(c2)N(C(=O)c2ccc(F)cc2)CC3)cc1OC the results were Pf Dd2 inh -17.8%.
`Cc1ccccc1NC(=O)CSc1nc2ccc(NC(=O)c3ccccc3)cc2s1` gave Pf Dd2 inh 14.1%.
`CC(=O)Nc1cccc(OCc2nnc(C(=O)N3CCC[C@@H]3c3ccc(Br)cc3)n2Cc2ccccc2)c1` gave Pf Dd2 inh -22.3%.
Screening CN1CCN([C@H]2CCN(CCCc3ccccc3)C[C@H]2CCC(=O)O)CC1 returned Pf Dd2 inh 10.6%.
COc1ccc(CCC(=O)N2[C@H]3CC[C@@H]2c2cnc(-c4ccccc4)nc2C3)cc1 was read as Pf Dd2 inh -26.7%.
`O=C1CCCN1CC1CCN(C(=O)c2ccc(N3CC[C@H](O)C3)nc2)CC1` gave Pf Dd2 inh -0.8%.
Screening CNC(=O)c1ccc2c(c1)N=C(C)c1cc(C)ccc1S2 returned Pf Dd2 inh inactive.
Screening O=C(c1ccc2c(Cl)c3c(nc2c1)CCCC3)N1CCN(c2cccc(Cl)c2)CC1 returned Pf Dd2 inh -19.2%.
For O=C(O)c1cc2cn(C3CCCC3)cc2s1 the results were Pf Dd2 inh 19.5%.
NC(=O)Cc1c[nH]c2ncc(-c3ccc(F)cc3)cc12 was read as Pf Dd2 inh inactive.
COc1ccc(CNC(=O)N2CCCC(c3nn[nH]n3)C2)cc1 (stereo not drawn) was read as Pf Dd2 inh 9.3%.
Screening CN1CCC(NC2(Cc3cc(C(C)(C)O)on3)COC2)CC1 returned Pf Dd2 inh 15.5%[44.1 µM].
For Cc1ccc(F)cc1CN1CCN(C)C2(CCC(=O)N(CC3CC3)CC2)C1 (stereo not drawn) the results were Pf Dd2 inh inactive.
O=C(Cc1ccccc1F)N1CCC(Oc2ncccc2C(=O)N2CCCCC2)C1 (stereo not drawn) was read as Pf Dd2 inh -12.2%.
For Cc1cc(C[C@@H]2COC[C@@H]2NC(=O)c2sc3nc[nH]c(=O)c3c2C)on1 the results were Pf Dd2 inh -14.0%.
For CCN1CC(c2ccccc2)CC2(CCN(C(=O)c3cnccn3)CC2)C1 (stereo not drawn) the results were Pf Dd2 inh -21.3%.
For CN(Cc1nc2ccc(Cl)cc2[nH]1)C(=O)c1ccc2nccn2c1 the results were Pf Dd2 inh -7.6%.
`CCc1ccccc1Nc1nn2c(=O)c3ccc(C(=O)NCCCOC(C)C)cc3nc2s1` gave Pf Dd2 inh 11.2µM*.
For OCC1(Cc2ccccc2)CCN(Cc2ccccc2-c2ccco2)CC1 the results were Pf Dd2 inh 8.91µM*.
Screening O=C(c1ccccn1)N1CCn2c(nnc2-c2ccccc2)C1 returned Pf Dd2 inh -21.3%[44.1 µM].
`O[C@H]1CC[C@@H](Cc2cc(COc3ccccc3)on2)O[C@@H]1CNC1CCNCC1` gave Pf Dd2 inh 17.5%.
`Cc1cnn(CCC(=O)N[C@@H]2CN(C3CCOCC3)C[C@H]2CN(C)C)c1` gave Pf Dd2 inh 16.0%.
O=C1Nc2ccccc2OCC12CCN([S+](=O)([O-])c1ccccc1)CC2 was read as Pf Dd2 inh 8.6%.
For Cn1c2c(c3ccccc31)CN(C(=O)Nc1ccccc1F)CC2 the results were Pf Dd2 inh 11.2µM*.
`O=C(Cc1ccccc1F)NC1CCN(c2cc(-c3ccccc3)[nH]n2)CC1` gave Pf Dd2 inh inactive.
Screening C[C@@H]1CN(C(=O)c2ccn(C(C)(C)C)c2)CC[C@@]1(O)C1CCOCC1 returned Pf Dd2 inh -2.4%.
Cc1ccccc1OCCn1cc(C(=O)C2CCCCC2)c2ccccc21 was read as Pf Dd2 inh -8.8%.
Cn1nnnc1SCCCNCc1cccc(OCc2ccc(F)cc2)c1 was read as Pf Dd2 inh 5.62µM*.
`C[S+](=O)([O-])Nc1cccc(Nc2cnc3ccc(-c4ccccc4)nn23)c1` gave Pf Dd2 inh 12.6µM*.
Screening CC[C@H]1CN(C(=O)Nc2cccc(C(F)(F)F)c2)CC[C@H]1CC(=O)NCc1ccco1 returned Pf Dd2 inh 1.2%.
For O=C(Cc1c[nH]c2ncc(-c3cccnc3)cc12)NCc1ccccc1 the results were Pf Dd2 inh 5.62µM*.
For O=C(c1ccc2c(c1)OCO2)N1CCC2(CC1)NC(=O)N(c1ccccc1Cl)N2 the results were Pf Dd2 inh inactive.
CC(=O)N1C[C@@H](C(=O)NCc2ccc3c(c2)OCO3)[C@H](c2nc(C)no2)C1 was read as Pf Dd2 inh -4.5%.
COCC1CN(C(C)=O)CC12CCN(S(=O)(=O)c1cccs1)CC2 (stereo not drawn) was read as Pf Dd2 inh -5.0%.
CC(=O)Nc1ccc(CN2C[C@@H](F)[C@@H](OCc3nc4ccc(F)cc4[nH]3)C2)cc1 was read as Pf Dd2 inh inactive.
Cc1ncc2c(c1CNC(=O)CN1C(=O)NC(C)(C)C1=O)CCNC2 was read as Pf Dd2 inh -8.9%.
CSCC(=O)N[C@H]1CCN2C(=O)c3cc(Br)ccc3NC(=O)[C@@H]2C1 was read as Pf Dd2 inh -3.5%[44.1 µM].
Cc1ccc(N2CC(NC(=O)c3ccc(S(=O)(=O)N4CCOCC4)cc3)CC2=O)cc1 (stereo not drawn) was read as Pf Dd2 inh inactive.
Screening O=C(CC1CCN(C(=O)Nc2ccccc2F)C1)NCc1ccccc1 (stereo not drawn) returned Pf Dd2 inh 64.8%.
CN1C(=O)C(CC(=O)NCc2ccccc2)=C2CCCCC21 (stereo not drawn) was read as Pf Dd2 inh -9.6%.
Cc1ccc([S+](=O)([O-])N2CCC(c3nn(Cc4ccccc4)c(=O)[nH]3)CC2)cc1 was read as Pf Dd2 inh inactive.
CC1=Nc2cc(C(=O)NC(C)C)ccc2Sc2ccc(C)cc21 was read as Pf Dd2 inh 11.2µM*.
`Cc1ccc(-c2cc3c(=O)n(CCNC(=O)Cc4ccccc4Cl)ccn3n2)c(C)c1` gave Pf Dd2 inh -7.0%.
For COc1cccc(CN2C(=O)OC3(CCN(C(=O)c4ccn(C)n4)CC3)C2(C)c2cccnc2)c1 (stereo not drawn) the results were Pf Dd2 inh inactive.
For Cc1ccccc1CN1CCC(CNc2ncnc3onc(-c4ccc(F)cc4)c23)CC1 the results were Pf Dd2 inh 3.98µM*.
Screening O=C(CN1CCSc2ccccc21)N1CCN(c2cccc(Cl)c2)CC1 returned Pf Dd2 inh 32.7%.
For CC1(CNC(=O)c2cnccn2)CCOCC1 the results were Pf Dd2 inh -11.3%.
Cn1cccc1C(=O)N1CC(c2noc(COc3ccccc3)n2)C1 was read as Pf Dd2 inh inactive.
